Compound activity (PubChem BioAssay)
In the library only some 10% were active in any assay of this set; here they are far more common.
Six1-Eya2 inh: Six1/Eya2 interaction inhibition; activity change, % (no concentration beside the values); AlphaScreen GST-Six1/His-Eya2 binding, biochemical; stronger effect = lower value; 360,000 tested, 0.56% active; AID 651725; in the data active means activity change below about -65%; inconclusive means mostly about -30% to -63%
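GST-Six1 + His-Eya2 (5X stock: 250/500 nM); Tris pH 8.0, 300 mM NaCl, 0.05% BSA, 0.02% Tween 20; GSH donor/Ni acceptor beads; 1 h 37 °C dark; AlphaScreen readout.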
BAZ2B block: blocks human BAZ2B. Potency, µM (series often up to 114 µM), actives largely listed as inhibitors. AID 504333. 360,000 tested, 4.4% active. AlphaScreen BAZ2B-H3K14Ac peptide displacement; further: nearly all actives have a fitted effect of over 60% in size
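Multi-concentration screen (max 110 uM) measuring displacement of acetylated histone H3 peptide from BAZ2B by AlphaScreen, using 50 nM protein, 50 nM peptide and 10 ug/mL streptavidin donor plus Ni-chelate acceptor beads.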
G9a inh: G9a (human) methyltransferase inhibition; Q96KQ7; G9a H3K9 monomethylation, AlphaScreen, 2 h; Potency, µM (series often up to 102 µM), usual class: inhibitors; 350,000 tested, 8.8% active; AID 504332; further: nearly all actives have a fitted effect of over 75% in size
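Enzyme 20 nM + cpd, 15 min RT; add b-H3K9 pep 500 nM / SAM 20 uM; 2 h RT; anti-H3K9me1 Ab 0.5 ug/mL + SA donor / anti-rabbit acceptor beads 20 ug/mL each, 10 min; AlphaScreen read.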
CtBP-E1A inh: inhibitors of CtBP/E1A interaction; AlphaScreen GST-E1A/His-CtBP binding, 1536-well; stronger effect = lower value; activity change, % (concentration not given with the values); 340,000 tested, 0.49% active; AID 651724; in the data active means activity change below about -65%; inconclusive means mostly about -30% to -63%
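Homogeneous bead-based format: GST-tagged E1A captured on glutathione donor beads, His-tagged CtBP on nickel acceptor beads; compounds precede bead addition by 2 h at 37 °C.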
JMJD2A Tudor: inhibitors of human JMJD2A Tudor domain. O75164. AID 504339. AlphaScreen JMJD2A-Tudor / H3K4me3 peptide binding. 390,000 tested, 4.4% active. Potency, µM (series often up to 114 µM), hits mostly inhibitors; further: nearly all actives have a fitted effect of over 50% in size
HP1b chromo inh: inhibitors of HP1-beta chromodomain binding to methylated histone tails. P83916. AlphaScreen HP1-beta / biotin-H3K9me3 peptide binding. Potency, µM (doses to about 114 µM), hits mostly inhibitors. 390,000 tested, 0.56% active. AID 540317; further: nearly all actives have a fitted effect of over 70% in size
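AlphaScreen: HP1-beta (50 nM) preformed 30 min with biotin-H3(1-18)K9me3 peptide (50 nM) in PBS pH 7.4, 0.01% Tween-20. Compound added for 30 min at RT, then streptavidin donor/nickel chelate acceptor beads (10 ug/mL) for 30 min.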
A number is an active result; – = inactive; ? = inconclusive; · = no result shown; [ ] = another dose, or the depositor's remark. Unless noted, the call rests on the fitted dose curve; in most records, active means well fitted inhibition curve with a large enough effect; inconclusive means small, poorly fitted or top-dose-only effect; inactive means no such curve, though single readings can be large or run the other way.

SMILES | Six1-Eya2 inh | BAZ2B block | G9a inh | CtBP-E1A inh | JMJD2A Tudor | HP1b chromo inh
C#CCOc1ccc(Cl)cc1/C=C1/C(=O)ON=C1C | – | ? | 32µM | – | 35µM | –
COC(=O)c1ccccc1NC(=O)CNCCc1ccc(OC)c(OC)c1 | – | 20µM | 7.94µM | – | 25.1µM | –
COc1ccc(NC(=O)CNc2ccc(C#N)cc2)cc1 | – | – | 50µM | – | – | –
COc1ccccc1CN(C)CC(=O)Nc1ccc(Cl)cc1C(F)(F)F | – | 50.1µM | 8.91µM | – | 3.55µM | ?
Cn1c(=O)c(=O)n(C)c2cc(N3CCOCC3)c(NS(=O)(=O)c3ccc([N+](=O)[O-])cc3)cc21 | – | 79.4µM | ? | – | ? | –
COc1cc(/C=N/NC(=O)c2cccc(N3CCCC3=O)c2)ccc1O | – | – | – | – | – | –
COc1cccc(C(=O)Oc2c(CN3CCOCC3)cc(Cl)c3cccnc23)c1 | -88 | 45µM | – | -91 | 50µM | –
CNC(=S)N(CCc1c(C)[nH]c2ccc(Cl)cc12)Cc1cc(OC)c(OC)c(OC)c1 | – | ? | 32µM | – | ? | –
CCc1ccc(-n2cc(-c3ccc([N+](=O)[O-])cc3)[nH]c2=S)cc1 | – | – | ? | – | – | –
CC1(C(=O)Nc2cccc(C#N)c2)CCN1C(=O)C1(c2ccccc2)CC1 (centres undefined) | – | · | · | – | · | ·
O=C(CCNC(=O)c1ccccc1Cl)OCC(=O)c1ccccc1 | – | – | – | – | – | –
Clc1cccc(CN2CCc3c([nH]c4ccccc34)C2)c1Cl | – | 22µM | 50µM | · | 22µM | ?
Cc1cc([N+](=O)[O-])cc2c1NC(c1ccccn1)C1CC=CC21 (centres undefined) | – | – | – | – | 50µM | –
COc1ccc(C(=O)N/N=C/c2cccnc2)cc1 | – | – | – | – | – | –
C/C(=N/Nc1ccc([N+](=O)[O-])cc1)c1ccc(C)cc1C | – | – | – | – | – | –
CC1(C)Cc2c(c(N3CCOCC3)nc3sc(C(=O)Nc4cccc(Cl)c4)c(N)c23)CO1 | – | – | 79µM | – | – | –
COc1ccc(C(=O)CCNc2ccc3c(c2)OCCO3)cc1 | – | – | 3.16µM | – | – | –
CCOC(=O)/C(C#N)=C1/C(=O)N(Cc2ccccc2)c2ccccc21 | – | 25µM | 25µM | – | 25µM | 14µM
O=C(C1CCN(S(=O)(=O)N2CCOCC2)CC1)N1CCN(Cc2ccc3c(c2)OCO3)CC1 | – | – | – | – | – | –
O=C(NCc1ccccc1)C(C1CC1)n1c(CSCCOc2ccccc2)nc2ccccc21 (centres undefined) | – | · | · | – | · | ·
CN(C)CCNC(=O)c1coc(=O)c(Br)c1 | – | ? | 16µM | – | ? | –
CCOc1nc(Nc2ccc(OC)c(Cl)c2)nc(N2CCN(c3ccc(OC)cc3)CC2)n1 | ? | 11.2µM | 11.2µM | ? | 35.5µM | ?
CN(C)c1ccc(NC(=O)CSc2nc(C3CC3)nc3ccccc23)cc1 | – | – | 4.5µM | – | ? | –
CCOC(=O)c1c(C)oc2c1c(C(c1ccncc1)N1CCOCC1)c(O)c1ccccc12 (centres undefined) | – | 14.1µM | ? | – | ? | 70.8µM
O=C(O)c1ccc(CSc2nc3ccc(NC(=O)c4ccccc4C(=O)O)cc3s2)cc1 | – | ? | 45µM | – | – | –
SMILES | Six1-Eya2 inh | BAZ2B block | G9a inh | CtBP-E1A inh | JMJD2A Tudor | HP1b chromo inh
COc1ccccc1/C=C/C=N/n1c(-c2ccc(F)cc2)n[nH]c1=S | – | – | 4µM | – | – | –
C/C(=N\NC(=O)c1c[nH]c2ccccc12)c1ccc(C)o1 | -79.3 | – | – | -86.4 | – | –
CCOc1ccc(N(CC(=O)N2CCCCCC2)S(=O)(=O)c2ccc(F)cc2)cc1 | – | – | ? | – | – | –
COc1ccc(/C=N/NC2=NS(=O)(=O)c3ccccc32)cc1 | – | – | – | · | – | –
CCOc1ccc(C(CC(=O)O)N2Cc3ccccc3C2=O)cc1OC (centres undefined) | · | · | – | · | – | –
CCOc1ccccc1N(C)C(=O)NCc1noc2ccccc12 | · | – | – | · | – | –
COc1ccc2[nH]c3c(NCCC4=CCCCC4)ncnc3c2c1 | – | 28µM | – | – | 50µM | –
O=C(NC1CCCC1)c1ccc2c(=O)n(Cc3ccccc3)c(SCc3ccccc3F)nc2c1 | · | – | – | · | – | –
COc1ccccc1C(=O)N(C)CC(=O)Nc1ccc(N2CCOCC2)cc1 | – | – | ? | · | – | –
Cc1c(O)c(CN2CCCC2)cc2c1oc(=O)c1ccccc12 | – | – | 22.4µM | – | ? | –
CN(Cc1cc(Cl)cc(Cl)c1O)Cc1c(O)ccc2ccccc12 | – | · | · | – | ? | –
Cc1ccc(CSc2nnc(SCC(=O)N/N=C/C=C/c3ccco3)s2)cc1 | – | 50µM | ? | – | – | –
Cc1ccc(NS(=O)(=O)c2cccc(F)c2)cc1C | · | · | · | · | – | ·
COc1cc(NC(=O)COC(=O)C2CC(O)CN2S(=O)(=O)c2ccc(Cl)cc2)c(C)cc1[N+](=O)[O-] (centres undefined) | – | · | · | – | – | –
COc1ccc2[nH]c3c(c2c1)CCn1c-3nc2sc(C(=O)Nc3ccccc3)c(C)c2c1=O | · | – | – | · | · | ·
Cc1ccc(/C=C/c2nc3ccccc3[nH]2)o1 | – | – | 11µM | – | 50µM | ?
Cc1cccc(N(Cc2ccccc2F)S(C)(=O)=O)c1 | – | – | ? | – | – | –
CC(C)CC(OC(=O)CNC(=O)c1ccccc1)C(=O)Nc1cc(C(F)(F)F)ccc1Cl (centres undefined) | · | · | · | · | – | ·
COc1ccc(-c2nc3ccccc3n3c(-c4cccc(C)c4)c4c(=O)n(C)c(=O)n(C)c4c23)cc1OC | · | – | – | · | – | –
Cc1ccc(OCCN2C(=O)C(=O)c3cc(C)ccc32)cc1 | – | 35µM | 25µM | – | 56µM | ?
O=C(c1cc2nc(-c3ccco3)cc(C(F)(F)F)n2n1)N1CCN(c2ccccc2)CC1 | – | ? | 44.7µM | – | – | –
COc1ccc(CN2CCCC(CO)(Cc3cccc(Cl)c3)C2)cc1OC (centres undefined) | – | – | – | – | – | –
CCN(CC(=O)NCc1cccs1)C(=O)c1ccc(NS(=O)(=O)c2ccc(F)cc2)cc1 | – | – | – | – | – | –
